Test results: ChEMBL document CHEMBL3433997, “St. Jude Leishmania screening dataset” (2016)

Legend:
Type in all cases: functional
[1] = target: Solute carrier family 2, facilitated glucose transporter member 1 (Homo sapiens) (UniProt P11166); assay: ST_JUDE_LEISH: Cytotoxicity at 2uM final concentration against transgenic Leishmania Mexicana promastigotes LmGLUT1 that are glucose transport deficient and complemented with the human glucose transporter GLUT1. Activity is measured by DNA content using SYBR green in vitro
[2] = target: Hexose transporter 1 (Plasmodium falciparum) (UniProt O97467); assay: ST_JUDE_LEISH: Cytotoxicity at 2uM final concentration against transgenic Leishmania Mexicana promastigotes LmPfHT that are glucose transport deficient and complemented with the Plasmodium falciparum hexose transporter. Activity is measured by DNA content using SYBR green in vitro
[3] = target: Glucose transporter (Leishmania mexicana) (UniProt O61059); assay: ST_JUDE_LEISH: Cytotoxicity at 2uM final concentration against transgenic Leishmania Mexicana promastigotes LmGT2 that are glucose transport deficient and complemented with the L. Mexicana glucose transporter 2. Activity is measured by DNA content using SYBR green in vitro

Solute carrier family 2, facilitated glucose transporter member 1 (Homo sapiens), sequence (P11166 whole entry): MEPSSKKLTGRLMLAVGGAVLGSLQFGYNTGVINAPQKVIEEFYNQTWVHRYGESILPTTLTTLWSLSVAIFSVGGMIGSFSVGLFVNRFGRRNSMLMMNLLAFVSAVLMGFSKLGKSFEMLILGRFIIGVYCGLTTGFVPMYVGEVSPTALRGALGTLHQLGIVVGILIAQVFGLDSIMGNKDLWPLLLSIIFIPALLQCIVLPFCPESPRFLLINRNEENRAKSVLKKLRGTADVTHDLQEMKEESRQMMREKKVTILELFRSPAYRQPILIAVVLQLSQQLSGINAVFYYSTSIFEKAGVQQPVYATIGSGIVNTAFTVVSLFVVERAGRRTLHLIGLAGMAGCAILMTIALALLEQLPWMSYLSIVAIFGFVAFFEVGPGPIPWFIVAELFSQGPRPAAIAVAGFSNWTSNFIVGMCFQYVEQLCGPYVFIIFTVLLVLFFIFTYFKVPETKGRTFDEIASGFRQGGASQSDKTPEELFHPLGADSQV

Row | SMILES | inhibition [1] [%] | inhibition [2] [%] | inhibition [3] [%]
1 | O=C(N[C@@H](CC1CCCCC1)C(=O)NCCN1CCCC1)c1ccc(O)c(-c2cccc(C(F)(F)F)c2)c1 | -0.44 | -0.43 | 0.16
2 | CS(=O)(=O)c1ccc(CNCc2cccc(-c3cccc(-c4nc5cc(C(F)(F)F)ccc5[nH]4)c3)c2)cc1 | 5.54 | 5.92 | 3.97
3 | Cc1cc(N(C)C)nc(Nc2ccc(NC(=O)C3CCCCC3)cc2)n1 | 5.14 | 5.64 | 3.75
4 | Cc1cccc(C)c1C1CCN(CCCCNC(=O)c2cc3ccccc3[nH]2)CC1 | 1.79 | 0.17 | 0.3
5 | CCN(CC)CCN(Cc1ccc(-c2ccc(C(F)(F)F)cc2)cc1)C(=O)Cn1c(CCc2ccc(F)c(F)c2F)nc(=O)c2cccnc21 | 0.59 | 0.44 | -0.8
6 | FC(F)(F)c1cccc(Nc2nc(-c3ccccc3)nc3ncccc23)c1 | 3.41 | 2.83 | 3.04
7 | O=C1COC2(CN1C1CCN(Cc3ccc(O)cc3Cl)C1)c1ccccc1-c1ccccc12 (centres undefined) | 2.42 | 2.74 | 1.29
8 | COc1cc(CCNCC(O)c2ccc([N+](=O)[O-])c(OCc3ccccc3)c2)cc(OC)c1OC (centres undefined) | -0.46 | 1.28 | 0.48
9 | O=C(O[C@H]1CN[C@H](C#Cc2cc3c(Nc4ccc(OCc5cccc(F)c5)c(Cl)c4)ncnc3s2)C1)N1CCCC1 | 3.78 | 6.01 | 4.65
10 | Cc1ccccc1CNc1noc(-c2c(F)cccc2Cl)n1 | 4.28 | 5.55 | 5.34
11 | CC(=O)NC(c1cccs1)c1cc(Cl)c2cccnc2c1O (centres undefined) | 7.76 | 6.65 | 7.85
12 | c1cc(CNCCc2ccncc2)cc(-c2csc(-c3nc4ccccc4[nH]3)c2)c1 | 0.51 | -1.59 | 1.05
13 | CO/N=C(\C)c1ccc2c(c1)CCN(CCC1CCC(NC(=O)/C=C/c3ccc(F)cc3)CC1)CC2 (centres undefined) | 6.29 | 3.02 | 11.2
14 | CCCCCn1c(Sc2ccc(C#N)c([N+](=O)[O-])c2)nnc1-c1cccs1 | 2.86 | 6.4 | 2.32
15 | O=S(=O)(c1ccc(Cl)cc1Cl)N1CCCCC(c2ccc(C(F)(F)F)cc2)=N1 | 0.38 | 0.43 | 1.07
16 | CS(=O)(=O)c1ccc(CNCc2ccc(-c3ccc(-c4nc5cc(C(F)(F)F)ccc5[nH]4)s3)cc2)cc1 | 12 | 10.7 | 9.87
17 | COc1cc(F)c2ncc(Cl)c([C@@H](O)CN3CCC(NCc4ccc5c(n4)NC(=O)CO5)CC3)c2c1 | 6.57 | 3.3 | 2.71

Row | SMILES | inhibition [1] [%] | inhibition [2] [%] | inhibition [3] [%]
18 | CC(C)(C)c1ccc(C(=O)Nc2cccc(Nc3c(C(=O)NCc4cccc(C(F)(F)F)c4)cnc4c(O)cccc34)c2)cc1 | 10.1 | 8.9 | 9.37
19 | Cc1cc(=NN=Cc2ccc(F)cc2)c2ccc(F)cc2[nH]1 | 0.14 | 0.15 | -0.46
20 | CCCCN(CCCC)CCCCNc1c2ccc(Cl)cc2nc2ccc(OC)cc12 | 14.5 | 17.5 | 13.3
21 | Clc1ncnc2scc(-c3ccc(Br)cc3)c12 | 7.74 | 6.35 | 3.52
22 | Cc1ccc(NC(=O)c2nc(N3CCN(c4ccncc4)CC3)ccc2Cl)cc1F | 13.1 | 7.01 | 5.57
23 | Clc1ccc(-c2cc3c(NCc4ccncc4)nccc3s2)cc1 | 6.24 | 4.38 | 2.2
24 | CN1CCN=C1c1ccc(NC(=O)Nc2ccc(C3=NCCN3C)cc2)cc1 | 13 | 7.37 | 5.87
25 | Cc1cc(Nc2ccc3c(c2)CCC3)n2ncnc2n1 | 0.63 | 0.55 | 0.55
26 | Cc1csc(-c2nonc2NC(=O)COc2ccccc2C(C)C)n1 | 2.07 | -1.84 | 2.3
27 | Cc1cc(N[C@@H](Cc2ccccc2)C(=O)NCc2cccc(F)c2)nc(NCCc2ccccc2)n1 | 5.82 | 4.21 | 2.48
28 | O=S(=O)(NCCN1CCCC1)c1cccc(-c2ccccc2CNC2Cc3ccccc3C2)c1 | 60.1 | 16 | 10.6
29 | O=C(O[C@@H]1CN[C@H](C#Cc2cc3c(Nc4ccc5c(cnn5Cc5ccccc5)c4)ncnc3s2)C1)N1CCCC1 | -0.49 | 0.25 | -0.78
30 | Cn1cccc1CCNCc1ccc(-c2cccc(-c3nc4cc(F)ccc4[nH]3)c2)cc1 | 3.65 | 3.24 | 3.01
31 | O=c1cc(NCCCNC(CNCCc2ccccc2)c2cc(Br)cc(Br)c2)[nH]c2ccccc12 (centres undefined) | 2.57 | 3.4 | 2.67
32 | Cc1ccc(NC(=O)NC2CCN(c3ccnc4cc(Cl)ccc34)CC2)cc1 | 9.02 | 7.47 | 8.65
33 | COc1ccc2[nH]c(C)cc(=NN=Cc3ccc(Cl)cc3)c2c1 | 6.05 | 6.41 | -0.5
